HT1080-NT tox: qHTS for induction of synthetic lethality in tumor cells producing 2HG: qHTS for the HT-1080-NT fibrosarcoma cell line. HT-1080-NT fibrosarcoma viability, CellTiter-Glo ATP luminescence, 48 h. Potency, µM (titrated, usually from 46.1 µM), for the others: at the highest dose activity, negative = less viability, actives largely listed as cytotoxic. hit rate 1.6% among 360,000. AID 686970, 2013;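 also: NT is the 2HG producing partner of a matched IDH1 knockdown line; potency is read from the fitted curve at half-maximal effect; 0% = DMSO-treated cells and -100% = media-only wells without cells; nearly all actives have a fitted effect of over 55% in size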
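Toxicity toward the 2HG-producing NT line was scored as %Activity, normalised to DMSO and no-cell wells, from CellTiter-Glo luminescence after 48 hours' treatment.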
12-LOX inh: Primary qHTS assay for inhibitors of human arachidonate 12S-lipoxygenase (ALOX12): Round 2; Polyunsaturated fatty acid lipoxygenase ALOX12 (Homo sapiens), P18054; purified 12hLO, xylenol orange hydroperoxide absorbance; Potency, µM (top dose mostly 108 µM), inactives show at the top dose activity change, negative = inhibition, hits mostly inhibitors; hit rate 1.1% among 580,000; AID 1671190, 2021; also: potency is read from the fitted curve at half-maximal effect
Target sequence (P18054 whole entry, looked up): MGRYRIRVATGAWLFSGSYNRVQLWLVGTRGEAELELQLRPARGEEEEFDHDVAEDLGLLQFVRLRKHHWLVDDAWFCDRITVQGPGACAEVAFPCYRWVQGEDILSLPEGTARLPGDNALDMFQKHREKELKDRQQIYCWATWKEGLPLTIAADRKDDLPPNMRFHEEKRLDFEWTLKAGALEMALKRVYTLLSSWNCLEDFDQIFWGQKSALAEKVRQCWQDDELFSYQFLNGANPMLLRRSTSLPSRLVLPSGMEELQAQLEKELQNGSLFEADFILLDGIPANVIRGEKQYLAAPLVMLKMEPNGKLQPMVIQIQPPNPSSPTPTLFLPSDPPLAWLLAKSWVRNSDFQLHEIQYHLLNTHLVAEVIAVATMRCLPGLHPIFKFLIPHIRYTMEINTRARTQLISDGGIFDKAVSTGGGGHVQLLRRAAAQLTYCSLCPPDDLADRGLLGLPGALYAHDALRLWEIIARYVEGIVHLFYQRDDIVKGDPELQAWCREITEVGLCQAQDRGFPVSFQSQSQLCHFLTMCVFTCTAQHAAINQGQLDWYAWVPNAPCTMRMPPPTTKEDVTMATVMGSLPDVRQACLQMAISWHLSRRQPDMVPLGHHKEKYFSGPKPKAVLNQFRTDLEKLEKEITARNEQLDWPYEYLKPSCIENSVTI
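Hydroperoxide product was detected by ferrous iron/xylenol orange as the 573 to 405 nm absorbance ratio. Arachidonic acid at 40 uM (final) was turned over for 30 min at room temperature by 150 nM human 12hLO, pH 7.0 Hepes buffer, after 15 min compound preincubation.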
HT1080 IDH1KD tx: qHTS for induction of synthetic lethality in tumor cells producing 2HG: qHTS for the HT-1080-IDH1KD cell line; HT-1080 IDH1 knockdown viability, ATP luminescence, 48 h; Potency, µM (titrated, usually from 46.1 µM), without a hit: at the highest dose activity, negative = toxicity, usual class: cytotoxic; hit rate 2% among 360,000;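 also: potency is read from the fitted curve at half-maximal effect; 0% = DMSO wells and -100% = cell-free medium wells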
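After a 2 h attachment period, IDH1KD HT-1080 cells took pin-transferred compound for 48 h at 37 °C; ATP-based luminescence after 10 min room-temperature reagent incubation reported viability.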
DT40 TDP1 no CPT: qHTS for Inhibitors of human tyrosyl-DNA phosphodiesterase 1 (TDP1): qHTS in cells in absence of CPT | DT40 Tdp1-/- hTDP1 cells, no CPT, ATP luminescence, 48 h | Potency, µM (titrated, usually from 46.2 µM), inactives show at the highest dose activity change, negative = growth inhibition, hits mostly inhibitors | hit rate 15% among 420,000 | AID 686978, 2013; also: potency is read from the fitted curve at half-maximal effect; nearly all actives have a fitted effect of over 55% in size
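A cellular qHTS used chicken DT40 cells lacking endogenous Tdp1 but carrying stably transfected human TDP1. Compounds were applied without camptothecin, and cell growth kinetics were judged by ATP-dependent luminescence after ≥48 hr.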
IL1B secr inh: qHTS for Inhibitors of Inflammasome Signaling: IL-1-beta AlphaLISA Primary Screen; THP-1 LPS/ATP IL-1B secretion, AlphaLISA, 16 h; active compounds read low; activity change, % at 57.5 µM; hit rate 4.7% among 360,000; in the data active = activity change below about -50%; inconclusive = mostly about -30% to -49%
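THP-1 cells pretreated 1 hr with compounds (up to 57.5 uM final), then stimulated with LPS (250 ng/mL final) plus ATP (1.25 mM final); secreted IL-1B measured by AlphaLISA after 16 hr, decreased signal indicating inhibition.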
TDP1 cell CPT: qHTS for Inhibitors of human tyrosyl-DNA phosphodiesterase 1 (TDP1): qHTS in cells in presence of CPT; chicken DT40 Tdp1-/-;hTDP1 cells + 20 nM CPT, ATP luminescence, 48 h; Potency, µM (series often up to 46.2 µM), inactives show at the top dose activity change, negative = growth inhibition, hits mostly inhibitors; hit rate 12% among 420,000; also: potency is read from the fitted curve at half-maximal effect; nearly all actives have a fitted effect of over 55% in size
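Chicken DT40 Tdp1-/- cells stably complemented with human TDP1 were seeded at 400 cells/well in medium containing 20 nM camptothecin, exposed to pin-transferred compounds, and grown at 37 °C for at least 48 hr. Viability was read as ATP luminescence.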
Active calls of the source: *; [ ] = dose if it differs, or a comment. The full list was thinned out, with hits kept by preference. Unless noted, calls follow the shape of the dose curve; as a rule, active = well fitted curve in the direction sought with a large enough effect; inconclusive = small, poorly fitted or top-dose-only effect, or another doubt; inactive = no such curve, though single readings can be large; an effect the other way counts as inactive or inconclusive. Unless noted, % is scaled to controls: 0 for no effect and ±100 for the full control effect.

What do the screens show for `Cc1ccc(-c2[nH]nc(N)c2N=Nc2cccc(Cl)c2C)cc1`?
HT1080-NT tox: inconclusive; 12-LOX inh: 0%; HT1080 IDH1KD tx: inconclusive; DT40 TDP1 no CPT: 13µM*; IL1B secr inh: -76*; TDP1 cell CPT: inconclusive

How did O=C(Cn1ncc2c3ccccc3n(Cc3ccccc3F)c2c1=O)NC1CCCCCC1 do in these assays?
12-LOX inh: -21%; DT40 TDP1 no CPT: 15µM*; TDP1 cell CPT: 7.3µM*

Results for Cc1ccc(-c2cc(=O)c3cc(NC(=O)c4ccccc4F)ccc3o2)cc1 ?
12-LOX inh: 10%

What do the screens show for `Cc1ccc(C)c(NC(=O)Cn2c(=O)n(-c3ccc(CC(=O)NC(C)C)cc3)c(=O)c3ccccc32)c1`?
12-LOX inh: -2%

How did Cc1ccc([C@@H]2CC=C(C(=O)O)[C@H](c3ccc(C(C)(C)C)cc3)N2S(=O)(=O)c2ccc(C)cc2)cc1 do in these assays?
HT1080-NT tox: inconclusive; 12-LOX inh: -94%; HT1080 IDH1KD tx: inconclusive; DT40 TDP1 no CPT: inconclusive; IL1B secr inh: 2; TDP1 cell CPT: inconclusive

What do the screens show for `CCc1ccc(NC(=O)CC2C(=O)N(c3cccc(C)c3)C(=O)N2Cc2cccs2)cc1` (stereo not given)?
12-LOX inh: -17%; DT40 TDP1 no CPT: 21µM*; TDP1 cell CPT: 21µM*

How did Cn1c(=O)c2c(nc(N/N=C/c3ccc(OC(=O)c4ccco4)cc3)n2Cc2ccccc2Cl)n(C)c1=O do in these assays?
HT1080-NT tox: -4%; HT1080 IDH1KD tx: 1%; DT40 TDP1 no CPT: 8.2µM*; IL1B secr inh: 38; TDP1 cell CPT: 6.5µM*

Results for O=C(CSc1nncs1)Nc1ccc2c(c1)OCO2 ?
HT1080-NT tox: 4%; 12-LOX inh: 0%; HT1080 IDH1KD tx: 4%; DT40 TDP1 no CPT: 8%; IL1B secr inh: -14; TDP1 cell CPT: 7%

What do the screens show for `CC1CCCN(C(=O)c2ccc(CN3C(=O)NC4(CCS(=O)(=O)CC4)C3=O)cc2)C1` (stereo not given)?
12-LOX inh: 12%

What do the screens show for `CC(C)CCNC(=O)C1CCN(Cc2cccc(OCc3ccccc3)c2)CC1`?
HT1080-NT tox: inconclusive; 12-LOX inh: -20%; HT1080 IDH1KD tx: 23µM*; DT40 TDP1 no CPT: inconclusive; IL1B secr inh: -57*; TDP1 cell CPT: -20%

How did Cc1ccccc1CN1Cc2nc(OCc3cccnc3)ccc2OCC1=O do in these assays?
12-LOX inh: 4%[176 µM]

Results for O=C(NCc1cccs1)c1ccc2c(c1)sc1nc(-c3ccccc3)cn12 ?
12-LOX inh: inconclusive; DT40 TDP1 no CPT: 23µM*; TDP1 cell CPT: 18µM*

What do the screens show for `COc1ccc(C2=NS(=O)(=O)N(C)C(C(=O)NCc3cccs3)=C2)cc1OC`?
HT1080-NT tox: 0%; 12-LOX inh: 17%; HT1080 IDH1KD tx: 12%; DT40 TDP1 no CPT: inconclusive; IL1B secr inh: -1; TDP1 cell CPT: 15µM*

How did CCCNC(=O)C(C)SCc1coc(-c2ccc(Cl)cc2)n1 (stereo not given) do in these assays?
12-LOX inh: 8%

Results for O=C(O)c1ccc(N/N=C/C=C/c2ccc([N+](=O)[O-])o2)cc1 ?
HT1080-NT tox: -2%; 12-LOX inh: -24%; HT1080 IDH1KD tx: -8%; DT40 TDP1 no CPT: 23µM*; IL1B secr inh: -15; TDP1 cell CPT: 8.2µM*

Results for Cc1ccc2c(c1)-c1[nH]c(=S)ncc1CS2 ?
HT1080-NT tox: 13%; 12-LOX inh: 32µM*; HT1080 IDH1KD tx: 11%; DT40 TDP1 no CPT: 18µM*; IL1B secr inh: -1; TDP1 cell CPT: inconclusive

How did COCC1CN(C)CC12CCN(C(=O)c1cc(Cl)ccc1OC)CC2 (stereo not given) do in these assays?
12-LOX inh: -1%

How did Cc1nnc(SCc2cc(=O)[nH]c(/N=C(\N)Nc3ccccc3)n2)s1 do in these assays?
HT1080-NT tox: inconclusive; 12-LOX inh: 4%; HT1080 IDH1KD tx: 18µM*; DT40 TDP1 no CPT: 21µM*; IL1B secr inh: 22; TDP1 cell CPT: inconclusive

What do the screens show for `C[C@@H](NCc1cccc(Cl)c1)c1onc(-c2ccc(F)cc2)c1C(=O)O`?
12-LOX inh: 28µM*

How did Cc1cc(C)n(Cc2ccccc2Cl)n1 do in these assays?
HT1080-NT tox: 11%; 12-LOX inh: inconclusive; HT1080 IDH1KD tx: 1%; DT40 TDP1 no CPT: -18%; IL1B secr inh: 0; TDP1 cell CPT: 9%

What do the screens show for `CC(C)C[C@@H](CO)N(Cc1ccccc1)S(=O)(=O)N(Cc1ccccc1)[C@H](CO)CC(C)C`?
HT1080-NT tox: inconclusive; HT1080 IDH1KD tx: inconclusive; DT40 TDP1 no CPT: 13µM*; IL1B secr inh: -79*; TDP1 cell CPT: 13µM*

What do the screens show for `Cc1sc2nc(C3CC3)nc(SCC(=O)N3CCc4ccccc4C3)c2c1C`?
HT1080-NT tox: -1%; 12-LOX inh: 1%; HT1080 IDH1KD tx: -6%; DT40 TDP1 no CPT: 21µM*; IL1B secr inh: -75*; TDP1 cell CPT: inconclusive

Results for C/C(=N\NC(=S)Nc1ccccc1)C1Cc2ccccc2C(=O)O1 (stereo not given) ?
HT1080-NT tox: 17%; 12-LOX inh: inconclusive; HT1080 IDH1KD tx: 6%; DT40 TDP1 no CPT: inconclusive; IL1B secr inh: 33; TDP1 cell CPT: inconclusive

Results for CCn1c(O)c(/C=N/N=C2CCCCC2)c2cc(C3=NNC(=O)CC3)ccc21 ?
HT1080-NT tox: -3%; 12-LOX inh: 14%; HT1080 IDH1KD tx: 5%; DT40 TDP1 no CPT: 10µM*; IL1B secr inh: -4; TDP1 cell CPT: 8.2µM*

How did CC(C)NC(=O)[C@H]1O[C@H](CCN2CCN(c3ccc(F)cc3)CC2)CC[C@@H]1O do in these assays?
12-LOX inh: 35%[176 µM]

Assay outcomes deposited in PubChem by National Center for Advancing Translational Sciences (NCATS).
